# Hits are enriched below; roughly 7.4% of the tested compounds scored in any of these assays.
# Rab9 prom act: activators of Rab9 promoter; 2.8% of 320,000 active; Potency, µM (titrated, usually from 9.22 µM), for the others: at the top dose activation, negative = inhibition, usual class: activators; Huh7 Rab9 promoter-luciferase reporter, luminescence, 24 h; note: % of control where 0% means no effect; nearly all actives have a fitted effect of over 60% in size
#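 Measured in stably transfected Huh7 cells bearing a Rab9 promoter–luciferase construct: 24 h compound treatment at 37 °C, followed by luminescence detection.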
# SMN2 splice enh: increases expression of the SMN2 splice variant | HEK293 SMN2-luciferase splicing reporter, luminescence, 30-36 h | Potency, µM (doses to about 46.1 µM), for inactives: top-dose activity change, positive = activation, hits mostly activators | 2.8% of 210,000 active | AID 1458; note: % of control where 0% means no effect; nearly all actives have a fitted effect of over 55% in size
#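 qHTS luciferase splicing reporter: luminescence rises when SMN2 exon 7 is included in transfected HEK293 cells. Compound exposure lasted 30-36 h at 37C, with 4.5 mM final sodium butyrate as control, followed by a ONE-Glo read.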
# FLuc counter: firefly luciferase modulation, counter-screen for miR-21 project | P08659 | purified FLuc, Km substrates, luminescence inhibition | Potency, µM (series often up to 57.5 µM), without a hit: at the top dose activity change, negative = inhibition, actives largely listed as inhibitors | 6.9% of 360,000 active | AID 588342;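 note: plate controls were vehicle for no effect and reference inhibitor for full effect; nearly all actives have a fitted effect of over 55% in size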
# Target sequence (P08659 whole entry, looked up): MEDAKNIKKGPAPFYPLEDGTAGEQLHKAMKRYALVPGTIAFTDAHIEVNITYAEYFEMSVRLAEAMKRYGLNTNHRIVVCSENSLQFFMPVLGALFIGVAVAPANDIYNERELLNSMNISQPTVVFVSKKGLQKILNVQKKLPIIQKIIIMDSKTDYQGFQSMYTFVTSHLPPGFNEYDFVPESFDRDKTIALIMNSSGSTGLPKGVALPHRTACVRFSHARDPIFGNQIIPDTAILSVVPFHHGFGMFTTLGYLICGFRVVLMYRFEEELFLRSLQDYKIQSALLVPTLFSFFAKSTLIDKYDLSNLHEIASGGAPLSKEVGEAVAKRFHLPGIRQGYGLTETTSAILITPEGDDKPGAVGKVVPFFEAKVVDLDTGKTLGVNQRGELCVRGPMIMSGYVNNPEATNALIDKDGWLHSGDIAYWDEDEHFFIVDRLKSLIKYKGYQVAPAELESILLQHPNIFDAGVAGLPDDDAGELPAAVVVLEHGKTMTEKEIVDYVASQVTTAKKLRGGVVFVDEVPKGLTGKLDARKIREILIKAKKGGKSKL
#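 Biochemical qHTS of compounds, final roughly 60 µM downward over six points, against 10 nM purified firefly luciferase using Km concentrations of substrates (10 uM D-luciferin, 10 uM ATP) in Tris acetate pH 7.5 buffer; luminescence output.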
# ELG1 genotoxic: induces genotoxicity in HEK293T cells with luciferase-tagged ELG1; HEK293T ELG1-luciferase reporter, luminescence, 16 h; Potency, µM (titrated, usually from 46 µM), inactives show top-dose activity change, positive = activation, usual class: activators; 1.3% of 330,000 active; AID 504466; note: % of control where 0% means no effect; nearly all actives have a fitted effect of over 60% in size
#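 Reporter readout depends on ELG1 protein level, which increases with genetic stress. After 16 hr compound exposure at 37 °C, luciferase activity was quantified using ONE-Glo.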
# NPC1 promoter act: activators of NPC1 promoter. Huh7 NPC1 promoter luciferase reporter, 24 h. 2.4% of 320,000 active. Potency, µM (titrated, usually from 9.22 µM), for the others: at the top dose activation, hits mostly activators. AID 485313; note: % of control where 0% means no effect; nearly all actives have a fitted effect of over 60% in size
#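 Readout is luciferase luminescence, reflecting NPC1 promoter activation in stably transfected Huh7 cells after 24 h compound exposure at 37 °C in reduced-serum medium with 10% FBS.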
# * = called active by the depositor; ? = inconclusive; . = no result given. Calls come from the whole dose curve; as a rule, active = well fitted curve in the direction sought with a large enough effect; inconclusive = small, poorly fitted or top-dose-only effect, or another doubt; inactive = no such curve, though single readings can be large; an effect the other way counts as inactive or inconclusive. Potency is the fitted concentration of half-maximal effect.
SMILES,Rab9 prom act,SMN2 splice enh,FLuc counter,ELG1 genotoxic,NPC1 promoter act
COC(=O)C[C@H](NC(=O)[C@H](C)NC(=O)[C@@H](NC(=O)OCc1ccccc1)C(C)C)C(=O)CF,.,26%,.,.,.
COc1ccc(CC(=O)Nc2ccc(-c3nnc(-c4ccccc4)o3)cc2)cc1OC,6%,5%,-1%,27%,12%
COC(=O)CC1C(=O)NCCN1Cc1cn(-c2ccc(C)cc2)nc1-c1cccc(C)c1 (configuration not stated),-3%,.,17µM*,-3%,2%
O=[N+]([O-])c1ccc(O)c(/C=N/NC2=NS(=O)(=O)c3ccccc32)c1,12%,-9%,8.5µM*,-4%,4%
Cc1cc(C)n(CC(=O)Nc2cc(F)ccc2F)c(=O)c1C#N,.,.,-6%,.,.
CCOC(=O)c1cccc(NC(=O)CC2C(=O)N(c3ccccc3)C(=O)N2Cc2ccco2)c1 (configuration not stated),.,.,-10%,.,.
CC(C)c1ccc(C(=O)Nc2cccc3cccnc23)cc1,.,8%,9.5µM*,.,.
COc1ccc(S(=O)(=O)c2c(O)c3ccc(C(=O)Nc4ccccc4)cc3[nH]c2=O)cc1,-2%,.,?,-1%,-1%
COc1ccc2nc(NC(=O)c3cccnc3SC)sc2c1,?,?,5.4µM*,?,?
CCOC(=O)c1ccc(-c2ccc(/C=N/NC(=O)CN(c3ccccc3Br)S(C)(=O)=O)o2)cc1,?,11µM*,-17%,-16%,?
Fc1ccccc1Cn1c(-c2ccccc2)nc2ccccc21,.,40%,?,.,.
O=C(O)c1ccc(-c2ccc(/C=N/Nc3ccc([N+](=O)[O-])cc3)o2)cc1,22%,.,17µM*,0%,23%
CCOc1cc(CNC(=O)c2cc(-c3ccccc3)n[nH]2)cc(OCC)c1OCC,.,.,-16%,.,.
Cc1cc(/C=N/Nc2ccc([N+](=O)[O-])cn2)c(C)n1-c1ccccc1,3.5µM*,?,?,?,?
Oc1c(C=C2N=c3ccccc3=N2)sc(=S)n1-c1ccccc1,-3%,-24%,-8%,0%,-5%
Cc1cc(C)n(CCc2nc(-c3ccc(-c4ccccc4)cc3)cs2)n1,22%,-49%,6.7µM*,?,24%
Cc1sc(NC(=O)c2ccco2)c(CN2CCN(c3ccccn3)CC2)c1C,10%,.,6µM*,4%,8%
COc1ccc(C(=O)COC(=O)c2n[nH]c3ccccc23)c(OC)c1,3.5µM*,.,6µM*,15%,3.2µM*
O=C1/C(=C/C=C/c2ccco2)SC(=S)N1NS(=O)(=O)c1ccccc1,-1%,.,?,-3%,0%
O=C(Nc1cccc(-c2nc3ncccc3o2)c1)c1cc2ccccc2o1,?,1%,8.5µM*,-2%,?
CCn1cc(C(=O)N2CCN(c3cc(Cl)ccc3C)CC2)c(=O)c2cc(S(=O)(=O)N3CCOCC3)ccc21,.,-8%,-12%,.,.
O=C(N/N=C/C(Br)=C/c1ccccc1)c1cnccn1,3.5µM*,.,6µM*,?,19%
C/C(=N\NC(=O)c1ccc(CN2CCOCC2)cc1)c1ccc(NC(=O)c2ccccc2)cc1,?,11µM*,?,?,?
CCCCC(=O)N1CCN(c2nc3ccc(Br)cc3s2)CC1,-4%,.,?,6%,24%
Cc1nn(-c2ccccc2)c(C)c1C(=O)Oc1ccccc1,?,.,17µM*,15%,28%
SMILES,Rab9 prom act,SMN2 splice enh,FLuc counter,ELG1 genotoxic,NPC1 promoter act
NC(=O)C1(N2CCCCC2)CCN(C(=O)Nc2ccc(Cl)c(Cl)c2)CC1,.,-1%,-3%,.,.
COc1cc(Cl)ccc1OCc1cc(C(=O)N[C@H]2CCCCNC2=O)no1,?,.,3.4µM*,14%,?
Cc1cc(O)c(/C=N/Nc2ccccc2Cl)c(=O)o1,30%,-1%,?,?,?
CN(C)c1ccc(/C=c2\sc3n(c2=O)CCCN=3)cc1,0.32µM*,1.6µM*,0.24µM*,?,0.4µM*
O=C1c2ccccc2CCC1CNCCc1ccc(O)cc1 (configuration not stated),.,-80%,.,.,.
Nc1nc2c(nc(Sc3ccc(Cl)cc3)n2C2OC(CO)C(O)C2O)c(=O)[nH]1 (configuration not stated),.,-6%,.,.,.
COc1ccc(Cl)cc1NC(=O)CN(C)C(=O)c1ccc2c(c1)OCCO2,-1%,.,-3%,-2%,0%
CCCCC/C=C\C/C=C\C/C=C\C=C\C(=O)CCCC(=O)O,.,11%,.,.,.
CC(OC(=O)c1ccc2c(=O)n3c(nc2c1)CCC3)C(N)=O (configuration not stated),1%,13%,5%,3%,-1%
O=C(COC(=O)c1cc2ccccc2oc1=O)Nc1cccc(S(=O)(=O)N2CCCCCC2)c1,12%,17%,-19%,?,2%
CN(C)S(=O)(=O)c1ccc(C(=O)Nc2cc3c(cc2C(=O)O)OCCCO3)cc1,6%,.,15µM*,7%,15%
Nc1cccc(S(=O)(=O)O)c1,.,-2%,.,.,.
CN(C)c1ccc(NC(=O)Cn2c(SCc3ccccc3F)nc3cccnc32)cc1,.,.,0%,.,.
COc1ccc2c(C)c(CCC(=O)NCCc3ccc(Cl)cc3)c(=O)oc2c1,.,-14%,-16%,.,.
C/C(=N\NC(=O)c1cc(Br)ccc1O)c1cccs1,3.5µM*,18µM*,11µM*,?,2µM*
CC(=O)c1ccc(NC(=O)c2ccn(C(=O)OCC(C)C)n2)cc1,?,10µM*,19µM*,?,4µM*
O=C(CC(c1cccs1)N1Cc2ccccc2C1=O)Nc1ccc(F)cc1 (configuration not stated),.,.,1%,.,.
O=C1C(=O)N(C2CCN(C(=O)c3ccccc3F)CC2)CCN1Cc1ccc(F)cc1,.,.,-1%,.,.
Cn1c(SCC(=O)c2ccccc2)nnc1-c1cnccn1,3.2µM*,24%,?,?,?
COC(=O)c1ccccc1N=Nc1c(N)[nH][nH]c1=O,-4%,.,11µM*,-8%,-2%
C=CCNc1nc(-c2ccc(O)c(C(N)=O)c2)cs1,4%,3%,?,?,2%
CCOc1ccccc1NC(=O)C1CCN(S(=O)(=O)Cc2ccccc2)CC1,.,.,-16%,.,.
CC1(C)NC(=O)N(CCCOc2ccc(Br)cc2Cl)C1=O,?,?,11µM*,15µM*,2.8µM*
O=C(c1cc(C(F)(F)F)cc(C(F)(F)F)c1)N1CCC[C@@]2(CCN(Cc3ccccc3)C2)C1,.,-2%,.,.,.
COc1ccc(NC(=O)N/C=C/c2ccccc2)cc1,3.5µM*,16µM*,?,?,2µM*
SMILES,Rab9 prom act,SMN2 splice enh,FLuc counter,ELG1 genotoxic,NPC1 promoter act
CCC(NC(=O)Cc1c(C)c2cc3c(cc2oc1=O)OC(C)(C)CC3)C(=O)O (configuration not stated),2µM*,.,21µM*,10%,3.2µM*
Cc1cccc(CCNC(=O)C2CCC(CNS(=O)(=O)c3ccccc3)CC2)c1 (configuration not stated),.,.,-1%,.,.
Cc1ccc(C)c(C(=O)c2c(N)c(-c3nc(-c4ccc5c(c4)OCO5)cs3)c3ccccn23)c1,.,-4%,3%,.,.
CCCN1C(=O)C(Cc2nc3ccccc3c(=O)n2-c2ccc(OC)cc2)c2cc(C)ccc21 (configuration not stated),.,0%,-11%,.,.
COc1cc2ccccc2cc1C(=O)Nc1ccc2oc(-c3cccc(Cl)c3Cl)nc2c1,.,29%,-2%,.,.
c1ccc(C2=Nn3c(nnc3-c3n[nH]c4c3CCC4)SC2)cc1,3%,?,-1%,23µM*,-7%
